From PubChem BioAssay AID2315 (National Center for Advancing Translational Sciences (NCATS), 2010)
Out of some 290,000 compounds screened, about 27,000 (9.3%) were called active. The full list was thinned out, with actives kept by preference. Values without a mark were called inactive. Cut-off read from the data, not from the text of the source: active = inhibition mostly above about 28% (no sharp cut-off); inactive = mostly below about 43%.

Assay: A qHTS for Small Molecule Inhibitors of Shiga Toxin; note: 0% is about no effect
Details: Vero cells, Shiga toxin protein synthesis inhibition reporter; at 38.7 µM, active compounds read high

Compound	inhibition
Cc1ccc(NC(=O)C2CC(c3ccc(F)cc3)=NO2)cc1 (configuration not stated)	-22.6%
Cc1ccc(Nc2ncnc3c2cnn3C)c(C)c1	2.4%
COc1cccc(C2Nc3cccc4cccc(c34)N2)c1	-2.47%
COc1cc(/C=N/NC(=O)Nc2ccccc2)ccc1OCCOc1ccccc1C	-4.02%
CC(C)c1ccc(NC(=O)C2CCCN(S(=O)(=O)c3cccnc3)C2)cc1 (configuration not stated)	-4.38%
O=C(Nc1ccc(-n2cccn2)cc1)C1CCN(Cc2ccsc2)CC1	-3%
CCCCc1nc(SCC(=O)Nc2nnc(C(C)C)s2)n[nH]1	24%
Cc1ccc(/C=N/NC(=O)C2=NNC(c3ccccc3)(c3ccccc3)C2)c(O)c1	33.7%
COC(=O)c1ccc(C2C3=C(Nc4nnnn42)c2ccccc2OC3)cc1 (configuration not stated)	-11.2%
O=C(N/N=C/c1c[nH]c2ccccc12)c1ccccc1O	46.2% (active)
Cc1ccc(-c2cn(S(=O)(=O)c3cccc([N+](=O)[O-])c3)nc2N)cc1	13.5%
CCCOc1ccc(-c2c(C(=O)N/N=C/c3ccco3)nnn2-c2nonc2N)cc1	-3.97%
CCOC(=O)CNc1nc(Cl)nc(Nc2ccccc2)n1	65.7% (active)
CC(C)[C@@H](C(=O)O)N(Cc1cccc(CN([C@H](C(=O)O)C(C)C)S(C)(=O)=O)c1)S(C)(=O)=O	-4.11%
CCn1nccc1C(=O)Nc1ccc(Cl)c(Cl)c1	81% (active)
Cc1ccccc1Nc1nc(N)nc(CSc2ccccc2)n1	87.7% (active)
CCCc1nnc(NC(=O)CCC(=O)N2CCN(S(=O)(=O)c3ccc(OC)cc3)CC2)s1	4.3%
O=C(CCC1CCCC1)N=C1SC2CS(=O)(=O)CC2N1Cc1ccccc1 (configuration not stated)	14.2%
COC(=O)c1ccc(/C=N/NC(=O)C(=O)N2CCCCCC2)cc1	-5.76%
COc1cccc(CNC(=O)C2CC(=O)N(C3CCCCCCC3)C2)c1 (configuration not stated)	-10.4%
COc1ccccc1OCC(=O)Nc1c2c(nn1-c1ccc(F)cc1)CS(=O)(=O)C2	-5.46%
CN(C(=O)CN1C(=O)CCSc2ccc(S(=O)(=O)N3CCCC3)cc21)c1ccccc1	-7.94%
O=C(O)CCC(=O)N(Cc1ccccc1)Cc1ccccc1	-10.9%

Compound	inhibition
Cc1cccc(C(=O)Nc2nnc(Cc3c[nH]c4ccccc34)s2)c1	-6.89%
Cc1ccccc1-c1nc(C#N)c(NCc2ccco2)o1	71.9%
C=C1/C(=C\C=C2\CCCC3(C)C2CCC3C(C)/C=C/C(O)C2CC2)CC(O)CC1O (configuration not stated)	-5.18%
O=C(NNC(=O)C1C2CCC(C2)C1C(=O)O)c1ccc(Cl)cc1 (configuration not stated)	57.3% (active)
C/C(=N\OCC(=O)Nc1ccc(Br)cc1)c1cccs1	40.3%
O=C(CSc1nc2ccccc2s1)Nc1ccc(C(=O)O)cc1	-1.35%
Cc1cccc(S(=O)(=O)CC(=O)Nc2nc(-c3ccccc3)cs2)c1	-3.62%
Cc1nc2cc(NCc3cccs3)ccc2n1C	47.7% (active)
CCc1nc2nc(C)c(NS(=O)(=O)c3ccc4c(c3)CCCC4)c(=O)n2[nH]1	-6.5%
CC(C)Cn1c(N)c(C(=O)NCc2cccs2)c2nc3ccccc3nc21	-13.1%
COc1ccc(N2CCN(C(=S)Nc3ccc(S(N)(=O)=O)cc3)CC2)cc1	-17.7%
COc1cc(CCC(=O)Nc2ccncc2Cl)cc(OC)c1OC	-2.22%
COc1ccc(CC(=O)N/N=C/c2cc([N+](=O)[O-])cc(Br)c2O)cc1	-3.43%
CC(C)c1nc2cc(C(=O)NC(C)c3cnn(C)c3)ccc2o1 (configuration not stated)	20.7%
CCC(C)(C)NC(=O)CN(C(=O)C(=O)Nc1ccc2c(c1)OCCO2)C(C)(C)CC	15.3%
COC(=O)c1ccc(/C=N\n2c(C)nnc2C)cc1	8.68%
Cc1ccsc1C(=O)N/N=C/c1ccc([N+](=O)[O-])cc1	64% (active)
CNC[C@H](CC1CCCCC1)NC[C@H](NCCC1CCCC1)[C@H](C)O	-0.811%
COC(=O)C1(C)NC(c2ccc(C)cc2)C2C(=O)N(c3ccc(F)cc3)C(=O)C21 (configuration not stated)	-13.6%
Cc1ccc(NC(=O)Cn2nc(C)c3ccccc3c2=O)c(C)c1	10.2%
NC1=NN(c2cccc(C(=O)O)c2)C(=O)C1	143% (active)
CCCCCCSc1nsc(N)n1	59.2% (active)
Cc1cccc(-n2cc(CN3CCN(C(=O)c4ncn[nH]4)CC3)c(-c3cccc(F)c3)n2)c1	63.8% (active)

Compound	inhibition
COc1ccc(Cl)cc1C(=O)NCc1cn(C)nc1C	-46.7%
CC(C)n1c(NCc2c[nH]c3ccccc23)nc2ccccc21	8.94%
O=C(COc1ccccc1Cl)N1CCCCCCC1	36.9%
CCC(C)c1ccccc1NC(=O)CN(C)CC(=O)Nc1ccccc1SC (configuration not stated)	-5.67%
COc1cccc2cc(/C(C)=N/NC(=O)c3ccco3)oc12	32.4%
CC1CC(C)CN(CCCNC(=O)Cn2ncc3c([nH]c4ccccc43)c2=O)C1 (configuration not stated)	-7.63%
CC1CCC(NS(=O)(=O)c2ccc3c(c2)CC(=O)N3)CC1 (configuration not stated)	-4.99%
COc1ccc(C2Nc3ccccc3C(=O)N2c2ccc(F)cc2)cc1Cn1nnc2ccccc21 (configuration not stated)	-5.43%
Cc1cc(CNC(=O)C2CCC(=O)N(CCc3ccc(Cl)cc3)C2)no1 (configuration not stated)	-7.54%
Cc1nc(NC(=O)C23CCC(C)(C(=O)O2)C3(C)C)sc1C (configuration not stated)	-12.8%
COc1ccc(OC)c(C(C)NC(=S)Nc2ccc(S(=O)(=O)Nc3ncccn3)cc2)c1 (configuration not stated)	-14%
O=C(N/N=C/c1coc2ccccc2c1=O)c1cc2ccccc2o1	-15.3%
Cc1ccc(NC(=O)CNCc2ccccn2)cc1S(=O)(=O)N(C)C	40.8%
Nc1nc(SCC(=O)Nc2ccc(Cl)cc2C(F)(F)F)n[nH]1	-27.1%
COC(=O)Nc1ccc(S(=O)(=O)Nc2cc(OC)nc(OC)n2)cc1	-3.18%
Cc1ccc(C(=O)N2CC(=O)Nc3ccc(F)cc3C2c2ccc(F)cc2)cc1 (configuration not stated)	2.9%
Cc1nc2cc(-c3ccc(F)cc3)nn2c(N2CCOCC2)c1C	62.6%
CC(C)c1ccc(N(C(=O)c2ccco2)C(C(=O)NC2CCCC2)c2cccnc2)cc1 (configuration not stated)	22.5%
O=C(Nc1ccccc1)/C(=C/c1ccc([N+](=O)[O-])cc1)NC(=O)c1ccccc1	0.876%
COc1cccc(/C=C2/SC(=S)N(CC(=O)NC3C=CS(=O)(=O)C3)C2=O)c1 (configuration not stated)	16.1%
Cc1cc(C(F)F)n2nc(C(=O)Nc3ccc(S(=O)(=O)NC45CC6CC(CC(C6)C4)C5)cc3)nc2n1	-15.3%
CCCCNC(=S)NNC(=O)c1cc(C)on1	6.4%
Cc1nn(C)cc1/C=N/NC(=O)c1sc2ccccc2c1Cl	25%

Compound	inhibition
COCc1nnc(NC(=O)CS(=O)(=O)Cc2ccccc2)s1	3.05%
Clc1ccc(-c2nc3ccccn3c2CN2CCSCC2)cc1	20.5%
Cc1cc(N2CCN(c3ccccc3)CC2)nc(N2CCOCC2)n1	-8.49%
CCn1c2ccc(F)cc2c2nnc(SCCN3CCOCC3)nc21	-3.64%
Fc1cccc(Cl)c1CSc1ccc(-c2ccco2)nn1	89% (active)
Cc1ccc(NC(=O)/C(=C\c2ccccc2)NC(=O)c2ccco2)cc1	15.6%
Cc1ccc(N=C2NC(=O)c3cccc([N+](=O)[O-])c32)cc1	98.8% (active)
O=C(CC1C(=O)NCCN1CC(c1ccccc1)c1ccccc1)NCC1CCOCC1 (configuration not stated)	16.2%
O=C(O)c1ccccc1CSc1nc2ccccc2s1	70.7% (active)
O=C(NCc1cccs1)C1CCN(S(=O)(=O)c2ccc(Cl)cc2)CC1	-3.28%
CN(C)c1nc(Nc2ccc(Cl)c(Cl)c2)nc(N(C)C)n1	-11.2%
CC(C)CC(O)C1CCN(C(=O)CCc2nnc(-c3ccc4c(c3)OCO4)o2)CC1 (configuration not stated)	-6.93%
Cc1ccccc1CSc1nnc(-c2ccccn2)n1N	62.4% (active)
COCCn1c(=NC(=O)c2ccccc2[N+](=O)[O-])sc2cc(S(C)(=O)=O)ccc21	21.4% (active)
COC(=O)c1[nH]c2ccc(Br)cc2c1NC(=O)Oc1ccccc1	51.9% (active)
O=C(Cc1ccccc1)N/N=C/c1ccc(Cl)cc1Cl	6.24%
Cc1n[nH]c(=O)c2c1nnn2Cc1ccc(F)cc1	14.5%
COCCn1c(SCC(=O)Nc2cc(Cl)ccc2OC)nc2c(c1=O)SC(C)C2 (configuration not stated)	4.22%
CCOCCc1nn2c(=O)cc(CSCC(=O)Nc3cccc(C)c3C)nc2s1	-13.9%
CCOCCOC(=O)C(C)Oc1ccc(Oc2ncc(C(F)(F)F)cc2Cl)cc1 (configuration not stated)	-6.29%
Cc1ccc(C2Nc3cccc4cccc(c34)N2)cc1	-10.1%
Cc1ccc(/C=N/NC(=S)NC2CCCCC2)o1	72.6% (active)
COc1ccc(CCNC(=O)C2CCCN2C(=O)Nc2ccccc2)cc1OC (configuration not stated)	9.89%
